# Values joined by “and” are separate entries in the source; they are usually repeats but may differ in a detail not shown here. Equal entries are not always repeated. Where two headings read alike, the source gives them in different places.
# Experiments:
# Conditions in all cases: concentration: 1 μM, replicates: in singlicate, n = 1
# MEK1 = test system: T1, MEK1
# T1 construct: gene MAP2K1
# MEK2 = test system: T2, MEK2
# T2 construct: gene MAP2K2
# MEK3 = test system: T3, MEK3
# T3 construct: gene MAP2K3
# MEK4 = test system: T4, MEK4
# T4 construct: gene MAP2K4
# MEK5 = test system: T5, MEK5
# T5 construct: gene MAP2K5
# MEK6 = test system: T6, MEK6
# T6 construct: gene MAP2K6
# MELK = test system: MELK
# MERTK = test system: MERTK
# MET = test system: MET
# MINK = test system: T7, MINK
# T7 construct: gene MINK1
# MKK7 = test system: MKK7
# MKNK1 = test system: MKNK1
# MKNK2 = test system: MKNK2
# MLCK = test system: T8, MLCK
# T8 construct: gene MYLK3
# MLK1 = test system: T9, MLK1
# T9 construct: gene MAP3K9
# MLK2 = test system: MLK2
# MLK3 = test system: MLK3
# MRCKA = test system: MRCKA
# MRCKB = test system: T10, MRCKB
# T10 construct: gene CDC42BPB
# MST1R = test system: MST1R
# 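Note: KINOMEscan kinase panel screen.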
smiles,measurement,setting,value
O=c1cc(N2CCOCC2)nc2n(Cc3cccc(Cl)c3Cl)c(C3CC3)nn12 [GSK2358994],%Inh,MEK1,17%
same,%Inh,MEK2,13%
same,%Inh,MEK3,22%
same,%Inh,MEK4,0%
same,%Inh,MEK5,6%
same,%Inh,MEK6,17%
same,%Inh,MELK,3%
same,%Inh,MERTK,34%
same,%Inh,MET,0%
same,%Inh,MINK,0%
same,%Inh,MKK7,0%
same,%Inh,MKNK1,0%
same,%Inh,MKNK2,0%
same,%Inh,MLCK,0%
same,%Inh,MLK1,0%
same,%Inh,MLK2,0%
same,%Inh,MLK3,14%
same,%Inh,MRCKA,0%
same,%Inh,MRCKB,0%
same,%Inh,MST1R,14%
Cc1ccc(C(=O)NCC(N)=O)cc1-n1c(C)cc(OCc2ccc(F)cc2F)c(Br)c1=O,%Inh,MEK1,0%
same,%Inh,MEK2,26%
same,%Inh,MEK3,0%
same,%Inh,MEK4,0%
same,%Inh,MEK5,2%
same,%Inh,MEK6,13%
same,%Inh,MELK,24%
same,%Inh,MERTK,3%
same,%Inh,MET,15%
same,%Inh,MINK,0%
same,%Inh,MKK7,0%
same,%Inh,MKNK1,0%
same,%Inh,MKNK2,0%
same,%Inh,MLCK,0%
same,%Inh,MLK1,25%
same,%Inh,MLK2,19%
same,%Inh,MLK3,22%
same,%Inh,MRCKA,3%
same,%Inh,MRCKB,12%
same,%Inh,MST1R,29%
c1ccc(-c2n[nH]cc2-c2ccnc3ccccc23)nc1 [GW271431],%Inh,MEK1,0%
same,%Inh,MEK2,0%
same,%Inh,MEK3,0%
same,%Inh,MEK4,32%
same,%Inh,MEK5,30%
same,%Inh,MEK6,0%
same,%Inh,MELK,10%
same,%Inh,MERTK,34%
same,%Inh,MET,0%
same,%Inh,MINK,54%
same,%Inh,MKK7,0%
same,%Inh,MKNK1,6%
same,%Inh,MKNK2,7%
same,%Inh,MLCK,10%
same,%Inh,MLK1,0%
same,%Inh,MLK2,0%
same,%Inh,MLK3,22%
same,%Inh,MRCKA,28%
same,%Inh,MRCKB,13%
same,%Inh,MST1R,32%
NS(=O)(=O)CCc1cccc(Nc2nccc(-c3c(-c4cccc(NC(=O)c5c(F)cccc5F)c4)nn4ccccc34)n2)c1 [GSK336735],%Inh,MEK1,82%
same,%Inh,MEK2,76%
same,%Inh,MEK3,12%
same,%Inh,MEK4,36%
same,%Inh,MEK5,99.7%
same,%Inh,MEK6,47%
same,%Inh,MELK,24%
same,%Inh,MERTK,87%
same,%Inh,MET,83%
same,%Inh,MINK,62%
same,%Inh,MKK7,100%
same,%Inh,MKNK1,0%
same,%Inh,MKNK2,0%
same,%Inh,MLCK,20%
same,%Inh,MLK1,0%
same,%Inh,MLK2,3%
same,%Inh,MLK3,43%
same,%Inh,MRCKA,92.2%
same,%Inh,MRCKB,96.2%
same,%Inh,MST1R,62%
C[C@@H](Oc1cc(-n2cnc3ccc(NC(=O)NC(C)(C)C)cc32)sc1C(N)=O)c1ccccc1Cl [GSK346294],%Inh,MEK1,0%
same,%Inh,MEK2,0%
same,%Inh,MEK3,0%
same,%Inh,MEK4,14%
same,%Inh,MEK5,18%
same,%Inh,MEK6,0%
same,%Inh,MELK,21%
same,%Inh,MERTK,8%
same,%Inh,MET,0%
same,%Inh,MINK,4%
same,%Inh,MKK7,0%
same,%Inh,MKNK1,0%
same,%Inh,MKNK2,0%
same,%Inh,MLCK,0%
same,%Inh,MLK1,0%
same,%Inh,MLK2,27%
same,%Inh,MLK3,37%
same,%Inh,MRCKA,12%
same,%Inh,MRCKB,5%
same,%Inh,MST1R,29%
CSc1ccc(-c2cc3ncnc(SCC(=O)O)c3s2)cc1,%Inh,MEK1,0%
same,%Inh,MEK2,0%
same,%Inh,MEK3,2%
same,%Inh,MEK4,0%
same,%Inh,MEK5,1%
same,%Inh,MEK6,0%
same,%Inh,MELK,10%
same,%Inh,MERTK,0%
same,%Inh,MET,3%
same,%Inh,MINK,8%
same,%Inh,MKK7,0%
same,%Inh,MKNK1,0%
same,%Inh,MKNK2,0%
same,%Inh,MLCK,3%
same,%Inh,MLK1,0%
same,%Inh,MLK2,24%
same,%Inh,MLK3,0%
same,%Inh,MRCKA,8%
same,%Inh,MRCKB,34%
same,%Inh,MST1R,36%
CC(C)Oc1ccc2c(-c3ccnc(Nc4ccc(N5CCN(C)CC5)cc4)n3)cnn2n1 [GW696155],%Inh,MEK1,25%
same,%Inh,MEK2,43%
same,%Inh,MEK3,43%
same,%Inh,MEK4,50%
same,%Inh,MEK5,82%
same,%Inh,MEK6,53%
same,%Inh,MELK,71%
same,%Inh,MERTK,10%
same,%Inh,MET,0%
same,%Inh,MINK,65%
same,%Inh,MKK7,0%
same,%Inh,MKNK1,37%
same,%Inh,MKNK2,84%
same,%Inh,MLCK,42%
same,%Inh,MLK1,0%
same,%Inh,MLK2,0%
same,%Inh,MLK3,0%
same,%Inh,MRCKA,35%
same,%Inh,MRCKB,0%
same,%Inh,MST1R,0%
Cl.Cl.Cl.Fc1ccc(-c2ncn(C3CCNCC3)c2-c2ccnc(Nc3ccccc3)n2)cc1 [SB-238039],%Inh,MEK1; 1 µM,36% and 3%
same,%Inh,MEK2; 1 µM,58% and 26%
same,%Inh,MEK3; 1 µM,45% and 44%
same,%Inh,MEK4; 1 µM,31% and 6%
same,%Inh,MEK5; 1 µM,47% and 18%
same,%Inh,MEK6; 1 µM,59% and 42%
same,%Inh,MELK; 1 µM,51% and 31%
same,%Inh,MERTK; 1 µM,15% and 0%
same,%Inh,MET; 1 µM,8% and 0%
same,%Inh,MINK; 1 µM,89% and 88%
same,%Inh,MKK7; 1 µM,23% and 0%
same,%Inh,MKNK1,0%
same,%Inh,MKNK2; 1 µM,0% and 29%
same,%Inh,MLCK,0%
same,%Inh,MLK1,0%
same,%Inh,MLK2; 1 µM,40% and 6%
same,%Inh,MLK3,0%
same,%Inh,MRCKA; 1 µM,90.3% and 71%
same,%Inh,MRCKB; 1 µM,75% and 92.8%
same,%Inh,MST1R; 1 µM,0% and 40%
NCCNS(=O)(=O)c1ccc(-c2ccnc3[nH]ccc23)cc1 [GSK977617],%Inh,MEK1; 1 µM,24% and 17%
same,%Inh,MEK2; 1 µM,52% and 48%
same,%Inh,MEK3; 1 µM,46% and 21%
same,%Inh,MEK4; 1 µM,42% and 23%
same,%Inh,MEK5; 1 µM,88% and 70%
same,%Inh,MEK6; 1 µM,18% and 11%
same,%Inh,MELK; 1 µM,99.2% and 95.2%
same,%Inh,MERTK; 1 µM,73% and 57%
same,%Inh,MET; 1 µM,20% and 0%
same,%Inh,MINK; 1 µM,48% and 34%
same,%Inh,MKK7,0%
same,%Inh,MKNK1; 1 µM,35% and 28%
same,%Inh,MKNK2; 1 µM,97% and 94.8%
same,%Inh,MLCK; 1 µM,88% and 77%
same,%Inh,MLK1; 1 µM,21% and 2%
same,%Inh,MLK2; 1 µM,21% and 18%
same,%Inh,MLK3; 1 µM,22% and 0%
same,%Inh,MRCKA; 1 µM,44% and 0%
same,%Inh,MRCKB; 1 µM,80% and 62%
same,%Inh,MST1R; 1 µM,21% and 16%
CCn1cnc2c(N)ncnc21 [GW345098],%Inh,MEK1,26%
same,%Inh,MEK2,20%
same,%Inh,MEK3,26%
same,%Inh,MEK4,11%
same,%Inh,MEK5,1%
same,%Inh,MEK6,0%
same,%Inh,MELK,0%
same,%Inh,MERTK,25%
same,%Inh,MET,2%
same,%Inh,MINK,5%
same,%Inh,MKK7,0%
same,%Inh,MKNK1,0%
same,%Inh,MKNK2,0%
same,%Inh,MLCK,1%
same,%Inh,MLK1,6%
same,%Inh,MLK2,12%
same,%Inh,MLK3,4%
same,%Inh,MRCKA,0%
same,%Inh,MRCKB,2%
same,%Inh,MST1R,0%
CN(C1=C(c2ccccc2)C(=O)NC1=O)c1ccccc1 [SB-334860],%Inh,MEK1,0%
same,%Inh,MEK2,0%
same,%Inh,MEK3,7%
same,%Inh,MEK4,14%
same,%Inh,MEK5,34%
same,%Inh,MEK6,0%
same,%Inh,MELK,24%
same,%Inh,MERTK,0%
same,%Inh,MET,0%
same,%Inh,MINK,23%
same,%Inh,MKK7,47%
same,%Inh,MKNK1,5%
same,%Inh,MKNK2,8%
same,%Inh,MLCK,0%
same,%Inh,MLK1,0%
same,%Inh,MLK2,0%
same,%Inh,MLK3,19%
same,%Inh,MRCKA,18%
same,%Inh,MRCKB,0%
same,%Inh,MST1R,12%
Cc1cccc(-c2nc(Nc3ccc4ncsc4c3)c3ccccc3n2)n1 [GW867588],%Inh,MEK1,2%
same,%Inh,MEK2,3%
same,%Inh,MEK3,3%
same,%Inh,MEK4,0%
same,%Inh,MEK5,12%
same,%Inh,MEK6,0%
same,%Inh,MELK,5%
same,%Inh,MERTK,0%
same,%Inh,MET,0%
same,%Inh,MINK,0%
same,%Inh,MKK7,0%
same,%Inh,MKNK1,16%
same,%Inh,MKNK2,0%
same,%Inh,MLCK,0%
same,%Inh,MLK1,7%
same,%Inh,MLK2,20%
same,%Inh,MLK3,1%
same,%Inh,MRCKA,2%
same,%Inh,MRCKB,33%
same,%Inh,MST1R,0%
O=c1cc(N2CCOCC2)nc2n(Cc3cccc(C(F)(F)F)c3)ccn12 [GSK2297543],%Inh,MEK1,0%
same,%Inh,MEK2,0%
same,%Inh,MEK3,0%
same,%Inh,MEK4,31%
same,%Inh,MEK5,0%
same,%Inh,MEK6,0%
same,%Inh,MELK,4%
same,%Inh,MERTK,0%
same,%Inh,MET,0%
same,%Inh,MINK,0%
same,%Inh,MKK7,0%
same,%Inh,MKNK1,0%
same,%Inh,MKNK2,0%
same,%Inh,MLCK,0%
same,%Inh,MLK1,0%
same,%Inh,MLK2,14%
same,%Inh,MLK3,19%
same,%Inh,MRCKA,0%
same,%Inh,MRCKB,0%
same,%Inh,MST1R,12%
CN(C(=O)c1ccc(-c2cc(-c3c[nH]nc3-c3ccccn3)ccn2)cc1)C1CCOCC1 [GW810083],%Inh,MEK1,0%
same,%Inh,MEK2,0%
same,%Inh,MEK3,14%
same,%Inh,MEK4,0%
same,%Inh,MEK5,5%
same,%Inh,MEK6,0%
same,%Inh,MELK,41%
same,%Inh,MERTK,0%
same,%Inh,MET,0%
same,%Inh,MINK,8%
same,%Inh,MKK7,0%
same,%Inh,MKNK1,0%
same,%Inh,MKNK2,37%
same,%Inh,MLCK,0%
same,%Inh,MLK1,0%
same,%Inh,MLK2,0%
same,%Inh,MLK3,0%
same,%Inh,MRCKA,4%
same,%Inh,MRCKB,10%
same,%Inh,MST1R,0%
COCCNC(=O)c1ccc(-c2cc(C(=O)NC3CC3)cc(F)c2C)cc1 [GW868318],%Inh,MEK1,25%
same,%Inh,MEK2,32%
same,%Inh,MEK3,29%
same,%Inh,MEK4,34%
same,%Inh,MEK5,53%
same,%Inh,MEK6,0%
same,%Inh,MELK,0%
same,%Inh,MERTK,0%
same,%Inh,MET,0%
same,%Inh,MINK,23%
same,%Inh,MKK7,37%
same,%Inh,MKNK1,22%
same,%Inh,MKNK2,25%
same,%Inh,MLCK,13%
same,%Inh,MLK1,0%
same,%Inh,MLK2,41%
same,%Inh,MLK3,0%
same,%Inh,MRCKA,0%
same,%Inh,MRCKB,14%
same,%Inh,MST1R,20%
